Measured values from the supplement of paper PMC8183993.
Values joined by “and” are separate entries in the source; they are usually repeats but may differ in a detail not shown here. Equal values may be shown once. Where a name gives a salt, the structure may show the parent alone. ± gives the standard deviation of the averaged measurements. In all, about 3,100 compounds were measured (“mean cytoplasmic OPP incorporation (global translation) relative to DMSO”: median about 100, lowest 2% from about 56 on). The list comes from a sample in which the lowest values are over-represented; it also holds similar structures and randomly drawn compounds.

Test system: U2OS
Experiment: mean cytoplasmic OPP incorporation (global translation) relative to DMSO (% of DMSO); higher = more protein synthesis
Settings: 10 µM; 24 h
Description: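 Primary image-based screen in U2OS cells: compounds at 10 uM for 24 h, then a 1 h o-propargyl-puromycin (OPP) pulse, click labelling, and high-throughput microscopy. Mean cytoplasmic OPP intensity and nuclei count were normalised to DMSO wells within each plate (DMSO = 100) and averaged over triplicate plates.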

| Structure (SMILES) | mean cytoplasmic OPP incorporation |
| --- | --- |
| CCN(CC)CCNC(=O)c1c(C)[nH]c(/C=C2\C(=O)Nc3ccc(Cl)cc32)c1C | 124 |
| Cc1nnc(-c2ccc3occ(-c4ccc([S+](C)[O-])cc4)c3c2)o1 (centres undefined) | 105 |
| CCCCC[C@H](O)/C=C/C=C\CCCCCCCC(=O)O [13(S)-Hydroxy-9Z,11E-octadecadienoic acid] | 99.3 |
| CC(/C=C/C(=O)NO)=C\[C@@H](C)C(=O)c1ccc(N(C)C)cc1 [Trichostatin A] | 66.2 ± 33 |
| Cc1[nH]c(/C=C2\C(=O)Nc3ccc(S(=O)(=O)N(C)c4cccc(Cl)c4)cc32)c(C)c1C(=O)N1CCN(C)CC1 | 88.9 |
| CN1CCN(C(=O)c2nc3ccc(Cl)cc3[nH]2)CC1 | 81.1 |
| CN1CCCN(C(=O)c2cccc(-c3ccc(/C=C4/C(=O)Nc5ccc(Cl)cc54)o3)c2)CC1 | 55.4 |
| NCCCCCc1c[nH]cn1 [Impentamine dihydrobromide] | 99.3 |
| Cc1cc(C)c(S(=O)(=O)Nc2ccccc2C(F)(F)F)c(C)c1 | 97.3 |
| O=C(Nc1ccccc1-c1cn2c(CN3CCNCC3)csc2n1)c1cnc2ccccc2n1 | 48.8 |
| Cc1cc(C(=O)O)sc1C(N)C(=O)O (centres undefined) | 104 |
| COC(=O)[C@@H](N)CSC/C=C(\C)CC/C=C(\C)CCC=C(C)C [S-Farnesyl-L-cysteine methyl ester] | 95.9 |
| CSc1ccc(/C=C2/C(C)=C(CC(=O)O)c3cc(F)ccc32)cc1 [Sulindac Sulfide] | 104 |
| NS(=O)(=O)c1ccc(NC(=O)Nc2ccc(F)cc2)cc1 | 98.7 |
| Nc1nc(Nc2ccc(S(N)(=O)=O)cc2)nn1C(=O)c1c(F)cccc1F | 50.1 |
| COc1ccc(CCN2CCN(CCCc3ccccc3)CC2)cc1OC | 111 |
| CCN(C(=O)CO)[C@H]1CN(/C(=N\C#N)Nc2cccc(OC(F)F)c2)N=C1c1ccc(Cl)c(Cl)c1 | 107 |
| CCCCCCCCOC(=O)/C=C/c1ccc(O)c(O)c1 [n-Octyl caffeate] | 88.9 |
| NC(N)=NCCC[C@H](NC(=O)[C@@H]1CCCN1C(=O)[C@H](N)Cc1ccccc1)C(=O)CCl | 99.7 |
| O=C(O)Cc1ccc(OCCNC[C@H](O)c2ccccc2)cc1 [ZD 2079 hydrochloride] | 103 |
| Cc1cc(I)ccc1Nc1c(C(=O)NOCC2CC2)cc(F)c(F)c1F | 97.5 |
| CCCC[C@@H](C=O)NC(=O)[C@H](CC(C)C)NC(=O)OCc1ccccc1 [Calpeptin] | 106 ± 7.2 |
| CC(NC(=O)C(Cc1ccccc1)NC(=O)OCc1ccccc1)C(=O)CF (centres undefined) | 101 |
| CC(C)C[C@@H](C=O)NC(=O)[C@H](CC(C)C)NC(=O)[C@H](CC(C)C)NC(=O)OCc1ccccc1 | 91.4 and 56.1 |
